High-throughput results: PubChem, National Center for Advancing Translational Sciences (NCATS)
Shown are actives, neighbours in structure and some others; about 5.3% of the full set was active somewhere.
BAZ2B inh: BAZ2B (human) inhibition; Q9UIF8; AlphaScreen BAZ2B-H3K14Ac peptide displacement; Potency, µM (series often up to 114 µM), without a hit: at the highest dose activity change, negative = inhibition, usual class: inhibitors; 4.4% of 360,000 active; AID 504333; further: potency means the concentration at half of the fitted maximal effect; on the % scale 0 is the no-effect control and ±100 the full control effect; nearly all actives have a fitted effect of over 60% in size
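In this displacement format the biotinylated H3(5-23) peptide acetylated at Lys14 serves as ligand at 50 nM, with BAZ2B at 50 nM in PBS pH 7.4 containing 0.01% Tween-20. Donor and acceptor beads are 10 ug/mL final.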
JMJD2A Tudor: inhibitors of human JMJD2A Tudor domain; O75164; AlphaScreen JMJD2A-Tudor / H3K4me3 peptide binding; Potency, µM (doses to about 114 µM), for the others: at the highest dose activity change, negative = inhibition, most hits filed as inhibitors; 4.4% of 390,000 active; AID 504339; further: potency means the concentration at half of the fitted maximal effect; on the % scale 0 is the no-effect control and ±100 the full control effect; nearly all actives have a fitted effect of over 50% in size
CtBP-E1A inh: CtBP/E1A binding inhibition; 0.49% of 340,000 active; AlphaScreen GST-E1A/His-CtBP binding, 1536-well; hits give low values; activity change, % (test concentration not listed); in the data active means activity change below about -65%; inconclusive means mostly about -30% to -63%; further: on the % scale 0 is the no-effect control and ±100 the full control effect
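Protein mix (5X: 125 nM each GST-E1A, His-CtBP) was incubated with pinned compound 2 h at 37 deg C in dark, in 50 mM Tris pH 8.0 buffer with 300 mM NaCl. Glutathione donor and nickel acceptor beads followed; AlphaScreen signal read after 1 h.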
HP1b binding inh: HP1-beta chromodomain-methylated histone interaction inhibition; P83916; 0.56% of 390,000 active; AlphaScreen HP1-beta / biotin-H3K9me3 peptide binding; AID 540317; Potency, µM (highest dose often 114 µM), inactives show at the highest dose activity change, negative = inhibition, most hits filed as inhibitors; further: potency means the concentration at half of the fitted maximal effect; nearly all actives have a fitted effect of over 70% in size
Target sequence (P83916 whole entry, looked up): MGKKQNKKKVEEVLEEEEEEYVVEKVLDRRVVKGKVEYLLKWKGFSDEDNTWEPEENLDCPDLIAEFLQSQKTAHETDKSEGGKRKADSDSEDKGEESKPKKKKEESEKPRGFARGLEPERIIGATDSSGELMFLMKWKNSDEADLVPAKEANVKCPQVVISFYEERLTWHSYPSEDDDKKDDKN
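HP1-beta protein (50 nM final) preincubated 30 min at room temperature with biotinylated H3(1-18)K9me3 peptide (50 nM) in PBS pH 7.4, 0.01% Tween-20, then compound added for 30 min. AlphaScreen streptavidin donor/nickel chelate acceptor beads (10 ug/mL final), 30 min dark, luminescence read.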
Six1-Eya2 inh: inhibitors of human Six1/Eya2 interaction; AlphaScreen GST-Six1/His-Eya2 binding, biochemical; hits give low values; Q15475+O00167; 0.56% of 360,000 active; activity change, % (test concentration not listed); in the data active means activity change below about -65%; inconclusive means mostly about -30% to -63%; further: on the % scale 0 is the no-effect control and ±100 the full control effect
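Six1/Eya2 binding was read as AlphaScreen signal after compounds were pinned into GST-Six1 plus His-tagged Eya2 (5X stock 250/500 nM) in pH 8.0 Tris/NaCl/TCEP buffer, beads added, then incubated 1 h, 37 C, dark.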
TDP1 block: blocks human tyrosyl-DNA phosphodiesterase 1 | 0.28% of 350,000 active | recombinant TDP1, AlphaScreen DNA substrate cleavage | Potency, µM (titrated, usually from 130 µM), without a hit: at the top dose activity change, negative = inhibition, usual class: inhibitors | AID 485290; further: potency means the concentration at half of the fitted maximal effect; on the % scale 0 is the no-effect control and ±100 the full control effect; nearly all actives have a fitted effect of over 40% in size
Target sequence (Q9NUW8 whole entry, looked up): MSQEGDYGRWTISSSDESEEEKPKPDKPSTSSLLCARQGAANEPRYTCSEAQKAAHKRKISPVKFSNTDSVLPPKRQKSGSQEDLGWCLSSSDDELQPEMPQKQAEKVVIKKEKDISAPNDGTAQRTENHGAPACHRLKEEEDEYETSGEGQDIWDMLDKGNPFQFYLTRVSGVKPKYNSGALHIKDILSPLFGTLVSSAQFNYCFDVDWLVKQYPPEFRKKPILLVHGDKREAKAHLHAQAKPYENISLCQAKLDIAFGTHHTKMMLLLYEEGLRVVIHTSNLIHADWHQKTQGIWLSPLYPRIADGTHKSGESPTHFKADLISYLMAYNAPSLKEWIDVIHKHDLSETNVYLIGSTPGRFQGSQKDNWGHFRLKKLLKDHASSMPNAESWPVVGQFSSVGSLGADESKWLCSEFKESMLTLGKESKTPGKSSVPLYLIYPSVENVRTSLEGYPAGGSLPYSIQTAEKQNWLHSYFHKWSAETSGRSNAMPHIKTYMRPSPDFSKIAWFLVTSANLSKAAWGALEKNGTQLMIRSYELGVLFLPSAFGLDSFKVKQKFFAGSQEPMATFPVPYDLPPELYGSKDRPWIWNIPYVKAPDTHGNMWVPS
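Recombinant E. coli-expressed Tdp1 (1 nM) preincubated with compound 15 min at RT, then 5'-biotin/3'-phosphotyrosine-FITC DNA substrate (15 nM) added for 5 min. AlphaScreen beads (10 ug/ml) added, 10 min RT; tyrosine-FITC cleavage read as signal loss.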
The depositor's hits bear a star; ? = inconclusive; . = no result given; [ ] = remark or other dose. Unless noted, the call rests on the fitted dose curve; in most records, active means well fitted inhibition curve with a large enough effect; inconclusive means small, poorly fitted or top-dose-only effect; inactive means no such curve, though single readings can be large or run the other way.

SMILES	BAZ2B inh	JMJD2A Tudor	CtBP-E1A inh	HP1b binding inh	Six1-Eya2 inh	TDP1 block
COc1ccc(C(=O)NCC(c2ccco2)N2CCc3ccccc32)cc1 (stereo unspecified)	-30.9%	-25.2%	-14.2	-8.5%	-12.1	.
Cc1c(CN(C)C)c2c(n1Cc1ccccc1)C(=O)c1ccc(Br)cc1-2	22.4µM*	39.8µM*	?	?	-65.2*	11.3%
CCCCn1c(=NC(=O)C(C)(C)Oc2ccc(Cl)cc2)c(C(=O)OCC)cc2c(=O)n3ccccc3nc21	5.3%	1.4%	.	52.2%	.	8.8%
COc1cccc(C(=O)Nc2c(C(=O)c3ccc(F)cc3)oc3ccccc23)c1	-11.7%	1.0%	.	24.7%	.	0.0%
O=C(O)COc1ccc(S(=O)(=O)N2CCCC2)cc1	6.5%	3.3%	6.8	39.8%	8.8	.
CCCC(=O)N1c2ccccc2-c2nnc(SC)nc2OC1c1sccc1C (stereo unspecified)	?	-20.1%	.	-4.6%	.	.
Cc1[nH]ccc(=O)c1Cc1c(Cl)cccc1Cl	-2.0%	-0.7%	9.1	19.9%	-1.4	.
Cc1ccc(S(=O)(=O)NNc2ccccc2)c(C)c1	56.2µM*	5.01µM*	12.0	-58.4%	3.4	2.3%
CCCCN(C)CC(O)Cn1cc(/C=C/C(=O)c2ccc(C)cc2)c2ccccc21 (stereo unspecified)	?	50.1µM*	.	-0.2%	4.0	5.1%
O=c1[nH]n(CCO)c(=O)c2cccnc12	?	56.2µM*	0.9	-13.6%	2.8	.
CC1CCN(CCOCCOc2ccccc2-c2ccccc2)CC1	?	3.16µM*	-3.7	?	-1.9	0.6%
CCOc1ccc(NC(=O)NCCc2c(C)nn(C)c2C)cc1	-4.9%	9.3%	.	39.8%	.	6.2%
C/C=C/c1ccc(OCCCCOc2ccccc2C(C)=O)c(OC)c1	31.3%	-7.6%	3.3	23.2%	14.0	-5.3%
Cn1c(SCc2c(F)cccc2Cl)nc2ccccc2c1=O	-0.6%	15.2%	0.8	98.1%	6.8	-11.7%
O=C(O)C1C2C=CC(O2)C1C(=O)Nc1ccc(S(=O)(=O)Nc2ccccc2)cc1 (stereo unspecified)	-4.5%	79.4µM*	2.2	?	0.3	-2.3%
Clc1ccccc1CO/N=C1\CCCc2nonc21	119.7%	55.2%	-12.9	132.6%	34.0	-3.5%
CCn1c(=O)c2cc(C(=O)Nc3cccc(C(F)(F)F)c3)sc2c2ccccc21	-8.6%	1.7%	.	31.9%	.	2.3%
O=C1CC[C@H](C(=O)N[C@@H]2C[C@H]2c2ccccc2)N1	.	.	.	.	.	4.2%
O=C(NCCCn1ccnc1)c1cccc(Cl)c1	-17.4%	-0.3%	5.6	13.7%	3.4	.
Oc1ccc(/C=N/Nc2nn3cnnc3c3ccccc23)cc1	-16.0%	3.5%	-89.8*	35.5%	-88.9*	5.2%
Oc1ccc(Br)cc1CN1CCCCCCC1	50.1µM*	6.31µM*	14.3	-16.2%	9.0	-4.7%
Cc1ccc(N(Cc2ccccc2F)S(C)(=O)=O)cc1C	56.2µM*	13.4%	6.9	33.2%	4.0	-1.4%
Cc1cc(-c2cc(C)c(N)cc2C)c(C)cc1N	.	?	-17.4	?	-7.3	.
CN1C=CC=C/C1=C1\SC(=S)N(CC(=O)O)C1=O	50.1µM*	-11.2%	1.1	6.7%	-1.4	5.1%
CC(C)c1cc(=O)n2[nH]c(N)nc2n1	-27.2%	-46.5%	-22.9	3.3%	-13.8	5.8%
SMILES	BAZ2B inh	JMJD2A Tudor	CtBP-E1A inh	HP1b binding inh	Six1-Eya2 inh	TDP1 block
CC(=O)O[C@H]1[C@H](O)[C@H](Oc2c(O)c(C)c3c4c2[C@@H](C)CC[C@@H]4[C@@H](C)C[C@H]3C=C(C)C)O[C@@H](C)[C@H]1O	.	31.6µM*	0.0	-21.3%	-14.8	6.8%
O=C(N=Nc1ccc(NOC(=O)c2ccccc2Br)cc1)c1ccccc1O	7.94µM*	.	.	.	.	0.0%
Cc1ccc(-n2c(CC#N)n[nH]c2=S)c(C)c1	-17.7%	20µM*	4.7	39.3%	4.7	0.0%
CCn1c(/C(C#N)=N/O)nc2ccccc21	?	?	0.3	5.6%	-7.4	2.6%
COc1ccc(C)cc1-n1cnc2cc(C(=O)NC3CCCCCC3)ccc21	-17.6%	?	.	11.2%	.	7.6%
COc1ccccc1C(=O)Nc1nnc(-c2ccco2)s1	?	?	7.0	32.0%	-7.5	50.1µM*
COc1cc(CN2CCN(c3cccc(C)c3C)CC2)cc(Br)c1O	?	2µM*	-11.5	?	-23.9	3.0%
CCN(Cc1ccccc1)C(=O)CN1C(=O)COc2ccc(S(=O)(=O)N(CC)CC)cc21	-9.9%	-17.2%	.	12.1%	.	2.3%
O=C(OCc1cc(=O)n2nc(-c3cccs3)sc2n1)c1ccccc1	-31.9%	-33.3%	.	-26.1%	.	-0.6%
COc1ccc(N2CCC(CNC(=S)Nc3cccc(C)c3)C2)cc1 (stereo unspecified)	12.6µM*	44.7µM*	?	?	?	11.7%
CCOc1cc(C2CC(=O)Nc3cc(C)c(C)cc32)ccc1O (stereo unspecified)	3.1%	-11.6%	-11.2	3.2%	-0.2	7.3%
CCc1nn(C)c(N)c1C	-14.2%	-7.2%	7.2	22.1%	22.0	0.0%
C/C(=N\NC(=O)CN(c1ccccc1Br)S(C)(=O)=O)c1cccs1	-2.8%	22.4µM*	-0.3	-5.4%	2.4	3.6%
CC(=O)c1cccc(-n2c(CCC(=O)O)ccc2-c2cccs2)c1	50.1µM*	56.2µM*	-10.4	?	-9.4	4.3%
CCN(CC)CCCNC(=O)Cn1c(-c2cccs2)cc2cc(Cl)ccc21	-2.9%	-11.2%	.	30.1%	.	6.2%
COc1ccc(-c2nc(=S)[nH][nH]2)cc1	5.9%	2.51µM*	0.1	79.4µM*	-6.2	11.3%
Cc1cc(-c2ccc(N=Nc3c(S(=O)(=O)O)cc4cc(S(=O)(=O)O)cc(N)c4c3O)c(C)c2)ccc1N=Nc1c(S(=O)(=O)O)cc2cc(S(=O)(=O)O)cc(N)c2c1O	1.41µM*	.	.	.	.	.
O=C(CCc1nnc2ccc(NCc3ccco3)nn12)Nc1ccccn1	50.1µM*	11.3%	.	32.3%	-14.0	25.1µM*
Nc1nn(-c2ccccc2)c(N)c1N=Nc1ccc2c(c1)OCO2	31.6µM*	50.1µM*	?	17.8µM*	?	5.3%
COC(=O)c1ccc(CSc2ccc3nnc(-c4cccc(F)c4)n3n2)o1	-2.4%	89.1µM*	?	?	-10.7	0.0%
CCOC(=O)c1cc(-c2ccccc2)n(-c2cccc(C(=O)N(CC)c3ccccc3)c2)c1C	10µM*	?	.	-10.1%	.	0.9%
COc1ccc(C(=O)C(/C=N/O)=N/Nc2ccc(F)cc2)cc1	?	-16.5%	-3.9	20.0%	-2.3	7.2%
COC(=O)C(C)Sc1n[nH]c(=S)s1 (stereo unspecified)	?	39.8µM*	-1.7	?	-0.2	7.0%
Cc1ccc(/C=N/n2c(-c3ccccc3)n[nH]c2=S)cc1	-28.2%	79.4µM*	-12.2	31.3%	-3.5	.
C#CCOCCOCCOCCNc1nc(N2CCN(C(=O)[C@H](CO)n3cc([C@@H](N)C(C)C)nn3)CC2)nc(N2CCN(C(=O)[C@H](CCC(=O)O)n3cc([C@@H](N)CCCCN)nn3)CC2)n1	.	?	-12.0	43.2%	-8.0	2.0%
